# From the supplement of paper PMC10849652
# About 7,900 targets were measured; listed, in parts, are those with a hit and a random draw of the rest. About 0.6% of all pairs of compound and target were hits. Values without a mark were called inactive.
# Assays:
# Assay in all cases: log2 fold change, soluble protein after heating vs DMSO (PISA); higher = thermal stabilisation; K562 cells, 10 uM, 30 min; active = over 0.2 and 3.5 SD of the protein, either way, in both replicates (recomputed)
# [1] = compound: CS(=O)(=O)c1ccc(-c2cnc(N)c(C(=O)Nc3ccccc3)n2)cc1
# Method in brief: (§1)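 K562 cells at 2×10^6 cells/mL were exposed to 10 μM compound for 30 min, then aliquots were heated for 3 min across 48°C-58°C, pooled, and extracted in PBS containing 0.5% NP-40 at 4°C. The supernatant after 21,000xg for 90 min was taken as soluble protein and measured by TMTpro 16plex LC-MS/MS with channel sums equalised. Thermal stability is reported relative to control samples, with values from duplicates. Fold changes are given on a log2 scale.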
# crizotinib = compound: C[C@@H](Oc1cc(-c2cnn(C3CCNCC3)c2)cnc1N)c1c(Cl)ccc(F)c1Cl [crizotinib]
# Method in brief: as §1
# [2] = compound: C[C@@H]1COCCN1C2=NC(=NC(=C2)C3(CC3)S(=O)(=O)C)C4=C5C=CNC5=CC=C4
# Method in brief: as §1
# [3] = compound: C[C@H](C1=CC=C(C=C1)C(=O)NC2=C3C=CNC3=NC=C2)N
# Method in brief: as §1
# duvelisib = compound: C[C@H](Nc1ncnc2nc[nH]c12)c1cc2cccc(Cl)c2c(=O)n1-c1ccccc1 [duvelisib]
# Method in brief: as §1
# gandotinib = compound: Cc1cc(Nc2cc(CN3CCOCC3)c3nc(C)c(Cc4ccc(Cl)cc4F)n3n2)n[nH]1 [gandotinib]
# Method in brief: as §1
# tozasertib = compound: Cc1cc(Nc2cc(N3CCN(C)CC3)nc(Sc3ccc(NC(=O)C4CC4)cc3)n2)n[nH]1 [tozasertib]
# Method in brief: as §1
# [4] = compound: Cc1cc(SCc2sc(-c3ccc(C(F)(F)F)cc3)nc2C)ccc1OCC(=O)O
# Method in brief: as §1
# doramapimod = compound: Cc1ccc(-n2nc(C(C)(C)C)cc2NC(=O)Nc2ccc(OCCN3CCOCC3)c3ccccc23)cc1 [doramapimod]
# Method in brief: as §1
# ispinesib = compound: Cc1ccc(C(=O)N(CCCN)[C@@H](c2nc3cc(Cl)ccc3c(=O)n2Cc2ccccc2)C(C)C)cc1 [ispinesib]
# Method in brief: as §1
# bafetinib = compound: Cc1ccc(NC(=O)c2ccc(CN3CC[C@H](N(C)C)C3)c(C(F)(F)F)c2)cc1Nc1nccc(-c2cncnc2)n1 [bafetinib]
# Method in brief: as §1
# [5] = compound: Cc1cccc(CC(=O)N2CCc3c2ccc(-c2cn(C)c4ncnc(N)c24)c3F)n1
# Method in brief: as §1
# nilotinib = compound: Cc1cn(-c2cc(NC(=O)c3ccc(C)c(Nc4nccc(-c5cccnc5)n4)c3)cc(C(F)(F)F)c2)cn1 [nilotinib]
# Method in brief: as §1
# [6] = compound: Cc1nc(Nc2n[nH]c3c2CN(C(=O)N[C@H](CN(C)C)c2ccccc2)C3(C)C)c2sccc2n1
# Method in brief: as §1
# dasatinib = compound: Cc1nc(Nc2ncc(C(=O)Nc3c(C)cccc3Cl)s2)cc(N2CCN(CCO)CC2)n1 [dasatinib]
# Method in brief: as §1
# [7] = compound: Cc1ncc(-c2ccnc(Nc3ccc(S(C)(=O)=O)cc3)n2)n1C(C)C
# Method in brief: as §1
# [8] = compound: Cn1cc(-c2ccc3c(c2)CCN3C(=O)Cc2cccc(C(F)(F)F)c2)c2c(N)ncnc21
# Method in brief: as §1
# [9] = compound: Cn1cc(-c2ccc3nnc(C(F)(F)c4ccc5ncccc5c4)n3n2)cn1
# Method in brief: as §1
# tipifarnib = compound: Cn1cncc1[C@@](N)(c1ccc(Cl)cc1)c1ccc2c(c1)c(-c1cccc(Cl)c1)cc(=O)n2C [tipifarnib]
# Method in brief: as §1
# mubritinib = compound: FC(F)(F)c1ccc(/C=C/c2nc(COc3ccc(CCCCn4ccnn4)cc3)co2)cc1 [mubritinib]
# Method in brief: as §1
# Chain of UniProt Q9Y5K5 (Q9Y5K5 whole entry, looked up): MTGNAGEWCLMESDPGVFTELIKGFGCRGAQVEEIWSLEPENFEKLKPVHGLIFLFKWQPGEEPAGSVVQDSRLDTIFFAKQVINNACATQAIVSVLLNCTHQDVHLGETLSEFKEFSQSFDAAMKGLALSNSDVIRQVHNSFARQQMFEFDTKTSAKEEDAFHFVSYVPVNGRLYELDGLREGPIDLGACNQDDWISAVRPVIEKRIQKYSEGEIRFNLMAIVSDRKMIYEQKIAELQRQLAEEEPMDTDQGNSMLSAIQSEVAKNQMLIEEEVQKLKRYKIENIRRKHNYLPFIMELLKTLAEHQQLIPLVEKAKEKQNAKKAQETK
# Chain of UniProt Q16763 (Q16763 whole entry, looked up): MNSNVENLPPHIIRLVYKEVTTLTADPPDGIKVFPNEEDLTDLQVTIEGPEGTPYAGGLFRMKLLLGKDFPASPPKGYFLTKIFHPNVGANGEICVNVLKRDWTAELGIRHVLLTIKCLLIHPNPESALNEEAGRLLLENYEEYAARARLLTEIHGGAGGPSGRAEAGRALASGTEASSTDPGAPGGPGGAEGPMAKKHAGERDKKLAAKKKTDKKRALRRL
# Chain of UniProt Q8N4H5 (Q8N4H5 whole entry, looked up): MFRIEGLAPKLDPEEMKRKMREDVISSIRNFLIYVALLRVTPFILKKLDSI
# Chain of UniProt Q96QU8 (Q96QU8 whole entry, looked up): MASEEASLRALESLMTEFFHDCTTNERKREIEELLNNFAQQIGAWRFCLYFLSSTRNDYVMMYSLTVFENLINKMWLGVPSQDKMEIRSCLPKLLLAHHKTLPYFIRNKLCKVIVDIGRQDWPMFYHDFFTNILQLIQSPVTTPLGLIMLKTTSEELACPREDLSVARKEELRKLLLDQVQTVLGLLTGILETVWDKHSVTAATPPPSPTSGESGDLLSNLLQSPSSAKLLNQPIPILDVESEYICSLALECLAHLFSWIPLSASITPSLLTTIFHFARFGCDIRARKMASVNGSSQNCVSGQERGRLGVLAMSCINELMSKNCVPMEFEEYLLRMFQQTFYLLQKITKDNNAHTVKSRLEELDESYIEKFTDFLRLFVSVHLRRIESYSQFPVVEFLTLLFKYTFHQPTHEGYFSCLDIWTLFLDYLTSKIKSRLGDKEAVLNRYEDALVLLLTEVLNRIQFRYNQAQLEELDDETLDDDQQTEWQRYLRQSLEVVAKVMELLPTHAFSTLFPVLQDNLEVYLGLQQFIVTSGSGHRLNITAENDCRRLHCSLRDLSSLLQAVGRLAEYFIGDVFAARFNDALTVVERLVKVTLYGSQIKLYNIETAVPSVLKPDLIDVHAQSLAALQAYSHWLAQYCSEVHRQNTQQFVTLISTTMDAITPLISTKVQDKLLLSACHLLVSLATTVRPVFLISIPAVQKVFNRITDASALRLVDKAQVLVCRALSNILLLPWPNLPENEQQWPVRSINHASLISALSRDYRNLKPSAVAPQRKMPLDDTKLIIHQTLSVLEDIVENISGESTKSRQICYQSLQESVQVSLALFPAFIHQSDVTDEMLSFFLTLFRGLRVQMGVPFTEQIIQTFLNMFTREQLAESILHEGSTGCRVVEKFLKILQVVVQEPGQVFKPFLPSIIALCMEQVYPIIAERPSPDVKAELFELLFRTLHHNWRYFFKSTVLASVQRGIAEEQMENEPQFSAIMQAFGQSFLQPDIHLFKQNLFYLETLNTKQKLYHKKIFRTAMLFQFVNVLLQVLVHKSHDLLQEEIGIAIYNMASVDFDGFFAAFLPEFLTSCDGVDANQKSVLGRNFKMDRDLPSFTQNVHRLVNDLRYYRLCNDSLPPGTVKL
# Chain of UniProt Q9H270 (Q9H270 whole entry, looked up): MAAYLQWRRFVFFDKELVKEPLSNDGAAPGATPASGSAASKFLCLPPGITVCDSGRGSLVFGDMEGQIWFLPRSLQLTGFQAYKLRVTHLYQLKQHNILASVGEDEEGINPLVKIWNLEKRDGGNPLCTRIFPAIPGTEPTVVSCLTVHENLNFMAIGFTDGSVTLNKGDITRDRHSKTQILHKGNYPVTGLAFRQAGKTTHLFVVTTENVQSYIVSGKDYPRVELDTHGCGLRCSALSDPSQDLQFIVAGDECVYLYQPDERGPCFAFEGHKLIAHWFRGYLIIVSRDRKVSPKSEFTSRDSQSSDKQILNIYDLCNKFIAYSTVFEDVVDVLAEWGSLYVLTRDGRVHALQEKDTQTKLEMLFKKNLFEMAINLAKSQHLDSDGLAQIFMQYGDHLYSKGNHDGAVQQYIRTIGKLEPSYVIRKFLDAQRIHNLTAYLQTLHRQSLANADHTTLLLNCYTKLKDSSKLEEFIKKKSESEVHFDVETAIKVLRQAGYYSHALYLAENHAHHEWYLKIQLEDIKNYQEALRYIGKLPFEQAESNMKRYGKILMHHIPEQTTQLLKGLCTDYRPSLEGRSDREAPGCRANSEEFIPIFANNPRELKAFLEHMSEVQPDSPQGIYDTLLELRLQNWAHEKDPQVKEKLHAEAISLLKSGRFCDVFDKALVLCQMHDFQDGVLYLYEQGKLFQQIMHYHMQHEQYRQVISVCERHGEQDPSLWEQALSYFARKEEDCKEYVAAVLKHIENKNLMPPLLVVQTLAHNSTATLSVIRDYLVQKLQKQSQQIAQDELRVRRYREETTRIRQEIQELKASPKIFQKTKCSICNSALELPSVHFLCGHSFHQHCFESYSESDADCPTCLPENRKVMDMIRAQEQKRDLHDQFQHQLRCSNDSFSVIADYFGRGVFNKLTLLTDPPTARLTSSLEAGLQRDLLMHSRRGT
# Chain of UniProt A0PJW6 (A0PJW6 whole entry, looked up): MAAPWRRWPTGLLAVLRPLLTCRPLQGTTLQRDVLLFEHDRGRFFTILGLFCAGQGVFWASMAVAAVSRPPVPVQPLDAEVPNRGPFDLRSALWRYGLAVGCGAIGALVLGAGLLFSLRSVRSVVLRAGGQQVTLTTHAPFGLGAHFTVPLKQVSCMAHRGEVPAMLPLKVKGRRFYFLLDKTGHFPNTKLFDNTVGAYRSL
# Chain of UniProt O43156 (O43156 whole entry, looked up): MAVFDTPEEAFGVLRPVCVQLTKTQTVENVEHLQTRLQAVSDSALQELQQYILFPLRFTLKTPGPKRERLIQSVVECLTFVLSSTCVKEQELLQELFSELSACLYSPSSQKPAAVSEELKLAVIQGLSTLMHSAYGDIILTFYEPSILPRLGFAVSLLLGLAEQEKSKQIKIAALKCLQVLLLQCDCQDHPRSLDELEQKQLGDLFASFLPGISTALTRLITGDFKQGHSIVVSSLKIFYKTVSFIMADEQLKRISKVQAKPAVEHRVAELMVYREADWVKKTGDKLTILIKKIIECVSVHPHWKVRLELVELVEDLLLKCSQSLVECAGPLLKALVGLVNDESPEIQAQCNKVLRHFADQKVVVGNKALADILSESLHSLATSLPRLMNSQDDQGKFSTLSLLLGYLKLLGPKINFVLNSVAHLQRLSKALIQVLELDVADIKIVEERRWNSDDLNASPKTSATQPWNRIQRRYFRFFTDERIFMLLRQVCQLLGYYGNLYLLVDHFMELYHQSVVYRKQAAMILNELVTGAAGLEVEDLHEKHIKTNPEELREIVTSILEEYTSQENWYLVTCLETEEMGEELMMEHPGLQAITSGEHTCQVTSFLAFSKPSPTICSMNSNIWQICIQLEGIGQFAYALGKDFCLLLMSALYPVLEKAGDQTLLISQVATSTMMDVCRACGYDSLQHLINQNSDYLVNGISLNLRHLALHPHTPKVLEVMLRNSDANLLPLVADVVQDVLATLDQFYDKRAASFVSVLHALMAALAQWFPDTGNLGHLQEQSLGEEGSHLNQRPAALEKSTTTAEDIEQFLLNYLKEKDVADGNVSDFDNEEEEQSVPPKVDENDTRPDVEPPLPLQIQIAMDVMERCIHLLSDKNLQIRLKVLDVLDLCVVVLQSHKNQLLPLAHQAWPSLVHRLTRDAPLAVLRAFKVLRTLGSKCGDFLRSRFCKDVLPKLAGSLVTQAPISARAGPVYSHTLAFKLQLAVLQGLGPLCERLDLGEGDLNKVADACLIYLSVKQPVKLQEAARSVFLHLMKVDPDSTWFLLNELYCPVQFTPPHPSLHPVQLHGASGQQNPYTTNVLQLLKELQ
# Chain of UniProt P68366 (P68366 whole entry, looked up): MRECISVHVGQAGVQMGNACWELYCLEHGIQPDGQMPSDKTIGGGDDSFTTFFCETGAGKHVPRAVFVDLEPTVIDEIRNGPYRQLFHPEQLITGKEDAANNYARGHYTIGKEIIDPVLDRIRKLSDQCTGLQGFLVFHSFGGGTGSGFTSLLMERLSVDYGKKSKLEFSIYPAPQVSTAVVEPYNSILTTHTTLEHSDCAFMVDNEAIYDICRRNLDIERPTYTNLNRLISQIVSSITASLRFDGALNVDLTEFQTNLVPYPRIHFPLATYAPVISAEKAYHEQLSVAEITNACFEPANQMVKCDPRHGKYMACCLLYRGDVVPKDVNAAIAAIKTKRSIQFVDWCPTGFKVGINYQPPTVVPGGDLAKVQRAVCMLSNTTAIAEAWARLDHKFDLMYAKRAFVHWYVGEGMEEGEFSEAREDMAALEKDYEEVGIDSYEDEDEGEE
# Chain of UniProt Q96LJ8 (Q96LJ8 whole entry, looked up): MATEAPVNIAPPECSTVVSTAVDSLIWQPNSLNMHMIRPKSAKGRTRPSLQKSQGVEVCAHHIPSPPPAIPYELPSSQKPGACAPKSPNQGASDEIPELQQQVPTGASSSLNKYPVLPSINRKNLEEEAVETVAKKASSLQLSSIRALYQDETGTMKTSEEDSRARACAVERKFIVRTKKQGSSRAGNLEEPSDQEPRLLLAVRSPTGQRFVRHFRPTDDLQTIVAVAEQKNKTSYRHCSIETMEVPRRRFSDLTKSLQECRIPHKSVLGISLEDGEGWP
# Chain of UniProt O43617 (O43617 whole entry, looked up): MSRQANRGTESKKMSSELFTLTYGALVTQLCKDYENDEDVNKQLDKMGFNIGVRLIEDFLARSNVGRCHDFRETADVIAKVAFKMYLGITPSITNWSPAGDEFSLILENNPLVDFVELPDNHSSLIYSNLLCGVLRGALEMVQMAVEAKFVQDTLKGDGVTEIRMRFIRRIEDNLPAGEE
Target,log2 fold change [1],log2 fold change (crizotinib),log2 fold change [2],log2 fold change [3],log2 fold change (duvelisib),log2 fold change (gandotinib),log2 fold change (tozasertib),log2 fold change [4],log2 fold change (doramapimod),log2 fold change (ispinesib),log2 fold change (bafetinib),log2 fold change [5],log2 fold change (nilotinib),log2 fold change [6],log2 fold change (dasatinib),log2 fold change [7],log2 fold change [8],log2 fold change [9],log2 fold change (tipifarnib),log2 fold change (mubritinib)
XPO6 (UniProt Q96QU8),-0.033,0.177,-0.277,0.031,-0.001,0.104,-0.011,0.027,0.179,0,0.057,-0.05,-0.143,-0.148,-0.109,0.027,-0.001,-0.117,-0.111,0.092
TTI1 (UniProt O43156),0.075,-0.143,0.003,0.059,-0.03,-0.119,0.041,0.033,0.059,-0.204,-0.006,0.165,-0.036,-0.102,-0.076,0.039,0.085,0,-0.103,0.095
USP24 (UniProt Q9UPU5),0.062,0.204,0.396 (active),0.015,0.219,-0.213,0.045,-0.017,-0.041,0.115,0.037,0.034,0.096,0.007,-0.098,0.09,0.144,0.105,-0.072,0.056
TMEM263 (UniProt Q8WUH6),0.03,-0.717 (active),-0.029,0.018,-0.007,-0.385,-0.019,0.046,-0.075,-0.936 (active),-0.434,0.037,-0.079,-0.027,-0.249,0.124,-0.011,0.02,-0.182,0.054
TUBA4A (UniProt P68366),0.004,-0.11,0.099,-0.054,0.329,0.014,-0.068,0.208,0.008,0.009,0.038,-0.028,-0.011,0.008,-0.102,-0.009,0.047,0.051,-0.073,0.073
TMEM87B (UniProt Q96K49),0.01,-0.323,-0.063,-0.033,0.101,-0.11,0.07,0.071,-0.059,-0.406 (active),-0.138,0.015,0.037,-0.072,0.002,0.05,-0.077,-0.08,0.069,0.006
UBE2S (UniProt Q16763),0.014,0.079,0.003,-0.067,0.042,-0.015,0.025,0.002,0.024,0.1,-0.025,-0.08,-0.008,-0.017,0.001,0.04,-0.002,-0.037,-0.072,0.002
TRAPPC3 (UniProt O43617),-0.003,0.002,0.074,-0.006,0.06,-0.048,0.028,0.017,-0.008,-0.023,-0.033,0.003,-0.007,-0.023,-0.021,-0.001,0.025,0.041,-0.047,0.035
WDR4 (UniProt P57081),0.085,-0.038,-0.024,-0.121,0.014,0.049,-0.007,0.017,0.023,0.075,0.455 (active),-0.06,0.009,0.005,-0.013,-0.003,0.068,-0.061,-0.132,0.031
TOMM5 isoform 2 (UniProt Q8N4H5),0.043,0.139,0.124,-0.053,0.075,0.136,-0.008,-0.023,-0.078,-0.051,-0.141,-0.114,0.079,0.004,-0.004,-0.079,0.062,0.217,0.107,0.038
VPS11 (UniProt Q9H270),0.009,-0.373 (active),-0.039,0.054,-0.016,-0.111,0.034,0.095,-0.029,-0.226,-0.033,0.006,-0.048,-0.006,-0.154,0.005,-0.016,-0.004,-0.093,0.027
UBXN10 (UniProt Q96LJ8),-0.03,-0.121,-0.091,-0.09,-0.017,0.161,-0.122,-0.008,-0.014,-0.124,0.002,-0.266,-0.085,0.141,-0.032,-0.098,-0.075,0.021,0.01,0.067
TRIM28 (UniProt Q13263),-0.001,0.046,0.048,-0.068,0.027,-0.033,0.13,0.039,-0.036,-0.007,0.005,0.011,-0.013,-0.035,-0.014,0.013,-0.02,0.004,-0.035,0.009
TMEM223 (UniProt A0PJW6),-0.008,-0.045,0.038,0.002,0.043,-0.14,0.061,0,0.015,-0.254 (active),-0.156,-0.005,0.032,0.033,-0.052,-0.079,-0.025,0.038,0.013,0.044
WDR7 (UniProt Q9Y4E6),0.025,0.024,-0.029,-0.096,0.042,-0.009,-0.003,0.08,0.065,-0.075,-0.034,0.082,-0.089,-0.01,-0.058,-0.034,0.085,-0.084,0.058,-0.118
UCHL5 (UniProt Q9Y5K5),0.023,-0.066,0,-0.005,-0.006,-0.116,0.036,0.064,-0.015,-0.056,0.014,0.045,-0.06,-0.071,-0.152,0.007,0.012,0,-0.093,-0.001
